In the library only some 3.3% were active in any assay of this set; here they are far more common.
D3 antag: qHTS of D3 Dopamine Receptor Antagonist: qHTS. actives 2.5% (n = 360,000). max response, negative = inhibition, %. AID 652054, 2013. D3R cells, DiscoveRx beta-arrestin luminescence, antagonist mode; stronger effect = lower value. D(3) dopamine receptor (Homo sapiens), P35462; in the data active = max response below about -50%; inconclusive = no clear call, values can overlap the other calls; note: % is set by controls: 0 for no effect and ±100 for the full control effect
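Cells expressing the human receptor were seeded at 1500 cells/well, incubated overnight at 37 degrees C in 5% CO2, then exposed to library compounds with dopamine controls for 90 minutes at 37 degrees C before luminescent detection.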
LDHA inh: qHTS assay for inhibitors of human lactate dehydrogenase | L-lactate dehydrogenase A chain (Homo sapiens), P00338 | purified LDHA, NADH/diaphorase-resazurin fluorescence; stronger effect = lower value | activity change, % (values are at about 110 or 230 µM) | actives 0.15% (n = 480,000) | AID 1347041, 2019; in the data active = activity change below about -30%; inconclusive = mostly about -25% to -30%;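 note: plate controls were DMSO wells for no effect and wells without enzyme for full effect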
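Remaining NADH was detected by diaphorase (0.133 mg/mL) converting 37 µM resazurin to fluorescent resorufin, read at 0 and 20 minutes. The preceding 5-minute room-temperature reaction used 2 nM LDHA, 0.2 mM sodium pyruvate and 0.06 mM NADH at pH 7.4.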
PI4K2A inh: qHTS for small molecular inhibitors of PI4K2A; Phosphatidylinositol 4-kinase type 2-alpha (Homo sapiens), Q9BTU6; purified PI4K2A, ADP-Glo luminescence, 1 h; stronger effect = lower value; activity change, negative = inhibition, % at 76.9 µM; actives 0.13% (n = 420,000); AID 1346378, 2018; in the data active = activity change below about -50%; inconclusive = mostly about -30% to -49%;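 note: -100% = wells without enzyme as full effect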
Target sequence (Q9BTU6 whole entry, looked up): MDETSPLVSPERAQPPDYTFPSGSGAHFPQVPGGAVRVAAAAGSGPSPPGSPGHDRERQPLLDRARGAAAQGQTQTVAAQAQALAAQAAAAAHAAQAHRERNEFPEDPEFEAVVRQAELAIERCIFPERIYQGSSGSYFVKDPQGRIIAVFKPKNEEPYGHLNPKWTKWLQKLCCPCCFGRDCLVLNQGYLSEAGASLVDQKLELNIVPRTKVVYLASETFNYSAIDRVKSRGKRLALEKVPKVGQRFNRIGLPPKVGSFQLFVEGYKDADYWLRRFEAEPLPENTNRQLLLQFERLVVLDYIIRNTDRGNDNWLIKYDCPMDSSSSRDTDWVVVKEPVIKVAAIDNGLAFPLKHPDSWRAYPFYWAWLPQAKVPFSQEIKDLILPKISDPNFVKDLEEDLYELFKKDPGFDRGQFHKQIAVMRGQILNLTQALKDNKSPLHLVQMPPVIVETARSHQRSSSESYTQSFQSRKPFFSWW
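PI4K2A activity was measured by ADP-Glo luminescence: enzyme (4 ug/mL stock) and phosphatidylinositol (1.2 mM stock) in Tris pH 7.5/MgCl2/EGTA/Triton X-100 buffer were reacted with ATP (300 microM stock) for one hour at ambient temperature.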
D3 ag: qHTS of D3 Dopamine Receptor Agonist: qHTS | D3R DiscoveRx beta-arrestin cells, luminescence, 90 min | max activation, % | actives 0.58% (n = 410,000) | AID 652048, 2013; in the data active = max activation above about 30%; note: 0% is about no effect
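Cells at 1500/well, incubated overnight, then treated with pinned compounds (dopamine as control) for 90 min at 37 degrees C. DiscoveRx reagent added for 30 - 60 minutes at room temperature; luminescence read.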
PI5P4K alpha inh: qHTS for Inhibitors of phosphatidylinositol 5-phosphate 4-kinase (PI5P4K). Phosphatidylinositol 5-phosphate 4-kinase type-2 alpha (Homo sapiens), P48426. max response, %. PI5P4Kalpha enzyme, ADP-Glo luminescence, 60 min; stronger effect = lower value. AID 652105, 2013. actives 1.2% (n = 330,000); active = max response of -50% or lower; inconclusive = between -30% and -50%; inactive = -30% or higher; note: value at the top dose of about 77 µM; % is set by controls: 0 for no effect and ±100 for the full control effect
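Compounds were pin-transferred onto PI5P4Kalpha and substrate in HEPES pH 7.4 buffer with EGTA, CHAPS and 5% DMSO. ATP (5 microM final) started the reaction, which ran 60 minutes at room temperature before ADP-Glo detection.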
* = called active by the depositor; ? = inconclusive; . = no result shown.

SMILES	D3 antag	LDHA inh	PI4K2A inh	D3 ag	PI5P4K alpha inh
CC1CCN(CCCNC(=O)c2ccc(CSCc3cccc(Cl)c3)o2)CC1	-62.0*	-4.0	0.4	-60.3	.
CCNC(=O)Cn1c(C)c(Br)c2ccccc21	.	1.4	.	.	.
CC1CN(CCOc2ccccc2-c2ccccc2)CC(C)O1 (configuration not stated)	?	-21.0	4.8	-10.0	-5.5
CC(C)CC1NC(=S)N(C2CCCCC2)C1=O (configuration not stated)	3.1	-1.6	-2.1	1.1	-58.9*
O=S(=O)(Cc1ccc(F)cc1)Cc1csc(-c2ccccc2)n1	.	-7.8	.	.	.
O=C1S/C(=C\C=C\c2ccco2)C(=O)N1c1ccc(O)cc1	1.6	7.1	-22.3	17.8	-87.1*
O=C(Cn1nc2ccccc2n1)N/N=C/c1cc(Cl)cc([N+](=O)[O-])c1O	-82.9*	9.6	0.9	-15.7	-30.0
O=C(CCc1ncc(-c2ccccc2F)o1)Nc1ccccc1Oc1ccccc1	.	-2.4	.	.	.
COc1cccc(Nc2cc(C)nc3ccccc23)c1	-55.7*	0.0	-2.8	-2.0	-12.5
CCC(C)N=C1Sc2nc3ccc(C)cc3cc2CN1CCOC (configuration not stated)	6.0	0.7	-1.7	-1.2	-53.0*
Oc1ccccc1N1CCN(Cc2ncc(-c3ccccc3)o2)CC1	-57.9*	8.9	-5.0	-6.0	5.5
COc1ccccc1Nc1nc(N)nc(CN2CCN(c3ccccc3)CC2)n1	?	-8.1	-4.4	3.5	.
Cc1cc(SCC(=O)N/N=C/c2ccc(O)c(O)c2)c(C)cc1Br	11.2	7.8	0.5	2.2	-1.6
Cc1csc(N=Cc2ccc([N+](=O)[O-])o2)n1	11.4	5.9	?	7.7	-81.6*
CCn1c(C)cc(/C=C2/SC(=S)NC2=O)c1C	-4.3	-7.0	2.2	-2.3	-6.7
COCCN=c1scc(-c2cccs2)n1/N=C/c1ccc(O)c(O)c1O	-8.0	15.4	-13.1	89.6*	?
O=c1cc(N2CCCCC2)c(-c2ccccc2)nn1Cc1c(Cl)cccc1Cl	-68.6*	0.6	3.8	-4.3	-21.2
CN(C)c1ccc(C2C3=C(CCCC3=O)OC3=C2C(=O)CCC3)cc1	-55.4*	13.8	-13.6	0.1	-18.4
COc1cccc(OCC(O)CN2CCC(CN3C(=O)c4cccc5cccc(c45)C3=O)CC2)c1 (configuration not stated)	-52.0*	-14.3	4.8	-13.5	-5.1
c1ccc(SCCN2CCc3ccccc3C2)cc1	-91.0*	-13.1	-0.2	-1.0	-1.2
CC1(C)CC(=O)C2=C(C1)NC(SCC(=O)Nc1ccccc1)=C(C#N)C21CCCCC1	9.2	-0.3	12.2	4.4	-11.5
COc1cc(/C=C2\SC(=Nc3ccccc3OC)NC2=O)ccc1O	9.4	-0.9	-5.4	22.9	?
NNc1ccc(S(=O)(=O)Nc2ccccc2)cc1[N+](=O)[O-]	.	10.6	.	.	.
Cc1cc(C)cc(NC(=O)CCc2nc3sc4c(c3c(=O)[nH]2)CCCC4)c1	-5.4	-3.9	6.2	2.2	?
O=C(COc1ccccc1)NC(NC(=S)Nc1ccccc1C(=O)O)C(Cl)(Cl)Cl (configuration not stated)	-77.3*	-1.5	-0.9	-0.6	-6.7
SMILES	D3 antag	LDHA inh	PI4K2A inh	D3 ag	PI5P4K alpha inh
O=C(/C=C/c1ccc(Cl)cc1)NC1CC2CCC1C2 (configuration not stated)	-13.9	-3.0	5.5	-11.0	-14.3
CCNC(=S)NNC(=O)c1csc2ccccc12	-25.6	5.1	4.0	-17.5	.
Cc1ccc(C(=O)C(C)Sc2ccc3c(c2)OCCO3)cc1 (configuration not stated)	.	-0.2	.	.	.
Cn1c(CCN2CCN(c3ccccn3)CC2)nc2cc(NC(=O)COc3ccc(Cl)cc3)ccc21	-27.1	-1.7	1.8	7.2	16.6
CCOc1ccccc1N1CCN(CC(=O)NC(C)c2ccccc2)CC1 (configuration not stated)	-89.1*	-6.3	-9.7	-22.1	-0.4
COc1cc2cc(C(=O)NCCCc3nnc4ccccn34)n(C)c2c(OC)c1OC	.	-8.9	.	.	.
Cc1ccc(-c2cc(Nc3cccc(C)c3)nc(C)n2)cc1	.	-18.3	.	.	.
CC1CCC2(CCC(=O)N2CCCO)CC1 (configuration not stated)	.	.	-1.5	.	.
CN(C)CCN1CCN(C(c2ccnc3ccccc23)c2nnnn2-c2ccc3c(c2)OCCO3)CC1 (configuration not stated)	0.0	-2.8	-3.6	-13.3	-1.2
O=C1NC(=S)S/C1=C\c1cc(Cl)ccc1Cl	-13.4	-31.0*	-0.2	-9.3	-62.1*
Cc1ccc(-n2sc3ccccc3c2=O)cc1	-16.7	-35.4*	-8.1	-9.3	-104.1*
O=C(Nc1cnc2ccccc2c1)N1CCOCC1	-66.7*	5.6	-14.5	-4.5	-2.5
COc1cc(NC(=O)c2cc(S(=O)(=O)N3CCCC3)c[nH]2)cc(OC)c1	.	-1.8	.	.	.
CCOC(=O)c1ccc(CC(=O)c2ccc(O)cc2O)o1	28.8	-4.4	-6.7	32.1*	-8.8
c1ccc(CN2CCN(c3nc(-c4ccccc4)nc(-n4ccnc4)n3)CC2)cc1	-63.0*	0.7	-5.6	-39.0	.
O=C(COC(=O)C1=COCCO1)Nc1cccc(S(=O)(=O)N2CCCC2)c1	.	0.9	.	.	.
COc1ccc(/C=N/NC(=O)c2cccc(OC(F)(F)C(F)F)c2)cc1O	-76.1*	-3.8	-4.0	-14.7	8.0
c1ccc2nc(-c3cc4ccccc4s3)ccc2c1	.	-1.2	.	.	.
O=C(NCC(c1cccs1)N1CCOCC1)c1cc(-c2ccc(F)cc2)nc2ccccc12 (configuration not stated)	-69.1*	0.7	-1.0	-12.6	5.4
CC(C)c1ccc2c(c1)C1(CC(=O)Nc3c1cnn3Cc1ccccc1Cl)C(=O)N2C (configuration not stated)	.	-0.1	.	.	.
Cc1ccc2oc(/N=C(\N)NC(=O)C3CC3)nc2c1	-10.1	-0.2	-5.1	-3.2	-0.8
Cc1cccc(CS(=O)(=O)c2nnc([C@H](Cc3ccccc3)NC(=O)OC(C)(C)C)o2)c1	-76.5*	0.6	60.6	-30.0	.
Nc1c(C(O)(C(F)(F)F)C(F)(F)F)cc(C(O)(C(F)(F)F)C(F)(F)F)c2ccccc12	-82.7*	2.0	-13.1	-0.4	1.4
COc1cc(/C=C(/C#N)C(=O)NCCCc2ccccc2)ccc1OCC(=O)O	125.8	-33.6*	-9.1	-0.7	-5.6
COc1ccccc1CO/N=C/NC(=O)c1c(OC)ccnc1Oc1ccc(F)cc1	13.4	-2.5	1.2	16.2	.
COc1cc2c(cc1CNC[C@H]1O[C@@H](n3cnc4c(N)ncnc43)[C@H](O)[C@@H]1O)OCO2	7.0	1.9	-7.0	38.9*	-1.4
COc1ccc(N2CC(C(=O)Nc3ccccc3C(=O)N3CCOCC3)CC2=O)cc1 (configuration not stated)	.	0.1	.	.	.
Cc1ccccc1N(C)S(=O)(=O)c1ccc2[nH]cc(C(=O)NCC3CCCO3)c(=O)c2c1 (configuration not stated)	-69.3*	-1.5	8.6	8.6	.
CN(C)CCO[C@@H](c1ccc(Cl)cc1)c1ccccn1	?	-3.9	0.2	-9.3	-0.1
O=C(NC(=S)Nc1cc(C(F)(F)F)ccc1Cl)c1ccccc1	?	0.0	1.5	-10.2	5.7

Bioassay records as filed in PubChem BioAssay.
